Jurkat NFkB inh = inhibitors of induced NF-kB luciferase reporter, primary screen, TCR NF-kB activation inhibitor project, cell-based, luminescence, uHTS. Jurkat, PMA/ionomycin-induced NF-kB luciferase reporter. inhibition, % at 4 µM. hit rate 0.53% among 330,000. AID 435003, 2010; in the data active = inhibition above about 50%
Gli-Sufu antag = Gli-Sufu pathway antagonists, primary screen, luciferase luminescence, Sufu-KO-LIGHT cells, uHTS | Sufu-KO-LIGHT fibroblasts, Gli luciferase reporter luminescence | inhibition, % at 5 µM | hit rate 0.74% among 340,000;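 active = inhibition above about 55%, limit read from the data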;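 note: 0% = DMSO-treated cells and 100% = wells with medium but no cells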
697 NFkB inh = inhibitors of PMA/ionomycin-induced NF-kB reporter, 697 cells, primary screen, B-cell NF-kB inhibitor project, cell-based, luminescence, uHTS. hit rate 0.33% among 330,000. AID 435022, 2010. inhibition, % at 4 µM. 697 B-cell NF-kB luciferase reporter, 16 h; in the data active = inhibition above about 35%
H9c2 protect = cardioprotection against H2O2-induced cell death, primary screen, uHTS, H9c2 cells, ATPLite luminescence; protection from H2O2 cell death, % at 20 µM; H9c2 cardiomyocytes, H2O2 injury protection, 2 h; hit rate 0.63% among 360,000;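 active = compounds giving at least 50% protection of heart cells from peroxide-induced death in the single-dose screen, raw or plate-pattern-corrected value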;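 note: 0% = DMSO wells with peroxide and 100% = DMSO wells without peroxide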
H9c2 TAG inh = inhibitors of triacylglycerol accumulation, primary screen, cell-based, uHTS, fluorescence, H9c2. H9c2 cells, Nile Red lipid (TAG) fluorescence; cells loaded with 200 µM oleic acid. inhibition, % at 12.5 µM. hit rate 0.66% among 230,000. AID 651582, 2012;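 active = pattern-corrected inhibition of lipid staining of at least 50% with the nuclear-stain viability signal not falling by more than 50%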;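 note: 0% = DMSO wells and 100% = triacsin C control wells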
NR2F2 inh = NR2F2 transcriptional activity inhibitors, primary screen, cell-based, luciferase reporter, HEK293T, luminescence; HEK293T NGFI-A luciferase reporter; COUP transcription factor 2 (Homo sapiens), P24468; inhibition, % at 8.6 µM; hit rate 0.7% among 370,000;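 active = inhibition above a per-plate cutoff, mean inhibition of test wells between control levels plus 3 SD, cut at about 38% in these data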;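 note: cells cotransfected with COUP-TFII expression vector driving the NGFI-A reporter; 0% = median of COUP-TF2 test wells and 100% = reporter-only cells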
Target sequence (P24468 whole entry, looked up): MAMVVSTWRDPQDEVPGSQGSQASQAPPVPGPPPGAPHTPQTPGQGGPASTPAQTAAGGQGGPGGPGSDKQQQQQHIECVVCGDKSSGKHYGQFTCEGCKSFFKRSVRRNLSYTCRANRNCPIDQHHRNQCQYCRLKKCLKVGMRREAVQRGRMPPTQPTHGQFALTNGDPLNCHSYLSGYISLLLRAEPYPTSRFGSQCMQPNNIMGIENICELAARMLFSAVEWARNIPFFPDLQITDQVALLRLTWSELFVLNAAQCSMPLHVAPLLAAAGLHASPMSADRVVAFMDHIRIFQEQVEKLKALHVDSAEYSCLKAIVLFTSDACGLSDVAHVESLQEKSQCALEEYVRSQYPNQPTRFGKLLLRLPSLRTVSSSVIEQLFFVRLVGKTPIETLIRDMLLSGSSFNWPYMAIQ
Gli antag conf = Gli-SUFU pathway antagonists, confirmation, single concentration, luciferase luminescence, Sufu-KO-LIGHT cells; shares compounds with Gli-Sufu antag; Gli luciferase reporter; inhibition, % at 5 µM; hit rate 40% among 2,500; AID 602428, 2012;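 active = mean inhibition at 5 µM reaching about 45%, limit read from the data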;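 note: plate controls were DMSO-treated cells for no effect and wells lacking cells for full effect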
SufuKO cytotox = cytotoxicity in Sufu-KO-LIGHT cells, confirmation, cytotoxicity control for Gli-SUFU antagonist project, cell-based, ATP luminescence, single concentration; shares compounds with Gli-Sufu antag; cytotoxicity, % at 5 µM; hit rate 32% among 2,500; AID 651994, 2013;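 active = mean cytotoxicity at 5 µM above about 25%, limit read from the data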;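 note: cells exposed to compound overnight for roughly 16 to 18 hours; plate controls were DMSO wells with cells for no effect and medium without cells for full effect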
Wnt3a counter = Wnt3a reporter signal inhibition, confirmation, counter-screen for Gli-SUFU antagonist project, Wnt-LIGHT cells, luminescence, single concentration. hit rate 20% among 2,500. shares compounds with Gli-Sufu antag. Wnt3a-driven luciferase reporter. inhibition, % at 6.25 µM;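 active = mean inhibition above about 25%, limit read from the data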
Active calls of the source: *; . = no result given. An excerpt weighted towards active compounds, which were near 2.6% of everything screened.

SMILES	Jurkat NFkB inh	Gli-Sufu antag	697 NFkB inh	H9c2 protect	H9c2 TAG inh	NR2F2 inh	Gli antag conf	SufuKO cytotox	Wnt3a counter
CC(=O)c1cccc(NC(=O)c2cc(C(C)C)on2)c1	-99	-78	-85	-8	-9	-77	.	.	.
C=CCN1C(=O)[C@@H](CC(=O)NCCCN2CCCC2=O)[C@]2(C(=O)OC)CCCCC=C12	.	.	.	.	.	-20	.	.	.
C=CCNc1cccc2c1S(=O)(=O)N[C@@H](CC(C)C)CO2	.	.	.	.	.	4	.	.	.
Cc1ccc(-n2c(SCC(=O)NN=Cc3ccc(-c4ccccc4)cc3)nnc2-c2ccccc2)cc1	.	.	.	.	.	1	.	.	.
C#CCNC(=O)C[C@H]1C[C@@]2(C(=O)OC)C(=C[C@H](C(C)C)O[C@@H]2C2CC2)N(CCCCCCCC)C1=O	.	.	.	.	.	19	.	.	.
COc1cc(NC(=O)C2CCCN(S(=O)(=O)c3cccc4cccnc34)C2)cc(OC)c1 (stereo not drawn)	.	.	.	.	.	-4	.	.	.
CCOc1ccc(N(CC(=O)Nc2c(C)n(C)n(-c3ccccc3)c2=O)S(=O)(=O)c2cccs2)cc1	.	.	.	.	.	0	.	.	.
CN(CC(=O)Nc1ccc(F)cc1)C(=O)COC(=O)c1cc(Br)c(Br)s1	.	65*	.	-4	-18	10	9	-13	-6
CC(C)=CCC/C(C)=C/CNC(=O)C[C@H]1C[C@H](C(=O)N2CCCCC2)[C@@]2(C)c3[nH]c4cc(CCC(=O)N(C)C)ccc4c3CCN2C1=O	.	52	-20	-21	-23	.	56*	32*	-18
O=Nc1c2cc(-c3ccccc3)[nH]nc-2c2ccccc12	.	-62	.	-29	.	-45	.	.	.
O=C(CN1C(=O)c2ccccc2C1=O)Nc1ccccc1C(=O)NC1CCCCCC1	13	99*	28	5	.	-5	15	10	2
COc1ccc(NC(=O)c2ccccn2)cc1OC	-32	-56	-28	-6	.	-25	.	.	.
CC1CN(C(=O)CCc2cc(C(C)(C)C)c(O)c(C(C)(C)C)c2)CC(C)O1 (stereo not drawn)	7	66*	6	-6	2	3	86*	31*	29*
Fc1ccc(-c2cc(-c3nnc4sc(-c5cccs5)nn34)[nH]n2)cc1	.	.	.	.	.	1	.	.	.
COc1cc(NC(=O)CSc2ncnc3c2cnn3Cc2ccccc2)cc(OC)c1	-4	4	7	-8	.	-5	.	.	.
COCC(=O)N1CCN(c2cccc(C(F)(F)F)c2)CC1	-17	-2	18	1	8	9	.	.	.
CCN(CC)CCCNC(=O)CSc1nnc(-c2ccncc2)n1-c1ccc(OC)cc1	.	.	.	.	.	-7	.	.	.
C=C(C)COc1ccc(-c2n[nH]c(C)c2Oc2ccccc2OC)c(O)c1	8	-16	1	-32	-7	3	.	.	.
CC(=O)Nc1sc2c(c1C#N)CCC(C)C2 (stereo not drawn)	3	-3	12	-4	-11	-9	.	.	.
CCOC(=O)CC[C@H]1CC[C@]2(CCCN(S(=O)(=O)C3CCCCC3)C2)O1	.	.	.	.	.	16	.	.	.
Cc1ccc2ccc3ccc(C)nc3c2n1	-1	53	-3	-22	37	21	47*	13	-17
CSCCC(NC(=O)c1ccco1)C(=O)N1CC(C)OC(C)C1 (stereo not drawn)	2	58*	13	-2	8	0	7	-13	-14

Screens from PubChem BioAssay.
